# Laboratory results taken from PubChem BioAssay AID588591 (National Center for Advancing Translational Sciences (NCATS), 2011).
# Hit rate of the full screen: of about 390,000 compounds, about 4,700 (1.2%) were called active. Where a call stands in place of a potency, no number is given. About 4% were inconclusive and are not listed. Calls follow the shape of the dose curve; as a rule, active = well fitted inhibition curve with a large enough effect; inconclusive = small, poorly fitted or top-dose-only effect, or another doubt; inactive = no such curve, though single readings can be large or run the other way. For the sample, actives were picked, then their nearest neighbours and some compounds at random.
# Biological target: DNA polymerase eta (Homo sapiens) (UniProt Q9Y253)
# Sequence (Q9Y253 whole entry, looked up): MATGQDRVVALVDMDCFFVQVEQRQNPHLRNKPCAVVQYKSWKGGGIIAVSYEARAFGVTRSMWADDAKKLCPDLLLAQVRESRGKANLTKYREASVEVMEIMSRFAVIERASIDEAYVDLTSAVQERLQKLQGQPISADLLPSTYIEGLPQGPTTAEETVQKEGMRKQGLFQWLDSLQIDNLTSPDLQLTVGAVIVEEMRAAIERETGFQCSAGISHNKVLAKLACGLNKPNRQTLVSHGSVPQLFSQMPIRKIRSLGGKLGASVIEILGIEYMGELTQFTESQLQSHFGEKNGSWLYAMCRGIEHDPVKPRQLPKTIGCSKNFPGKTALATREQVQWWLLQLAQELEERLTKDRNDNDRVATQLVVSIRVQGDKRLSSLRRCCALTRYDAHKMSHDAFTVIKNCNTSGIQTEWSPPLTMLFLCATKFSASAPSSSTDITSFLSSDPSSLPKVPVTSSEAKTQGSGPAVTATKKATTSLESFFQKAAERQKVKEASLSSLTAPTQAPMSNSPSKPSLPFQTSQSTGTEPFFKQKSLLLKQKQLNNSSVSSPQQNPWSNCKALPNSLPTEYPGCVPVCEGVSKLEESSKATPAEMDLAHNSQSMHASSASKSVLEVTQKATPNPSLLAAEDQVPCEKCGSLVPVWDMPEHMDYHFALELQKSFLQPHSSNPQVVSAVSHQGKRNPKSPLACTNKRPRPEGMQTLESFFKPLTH
# Assay: qHTS for Inhibitors of Polymerase Eta
# Details: recombinant Pol eta, fluorescent DNA replication assay; series mostly up to 114 µM
# How it was run: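 Pol eta (10 nM) was preincubated with compounds for 15 min at room temperature, after which fluorescent replication substrate (50 nM final) was added to start the reaction. Fluorescence was read kinetically at 0 and 10 min.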
# Potency is read from the fitted curve at half-maximal effect.
row,Structure (SMILES),Potency
1,O=C(O)c1cc(S(=O)(=O)Nc2ccc3cn[nH]c3c2)ccc1Br,50.1 µM (active)
2,O=C(CSc1cn(CC(=O)N2CCOCC2)c2ccccc12)Nc1ccccc1,inactive
3,Cc1cc(-c2ccccc2)n2nc(-c3ccccc3)cc2n1,inactive
4,Cc1cc(F)ccc1NC1(c2ccccc2)C(=O)c2ccccc2C1=O,inactive
5,Cc1ccc(C)c(Cn2c(=O)n(CCC(=O)NCc3ccc4c(c3)OCO4)c(=O)c3sccc32)c1,inactive
6,Cc1ccc(-c2nn(CCC(=O)Nc3ccc(OC(F)(F)F)cc3)c(=O)c3ccccc23)cc1,inactive
7,O=C(CSc1nnc(-c2ccncc2)n1-c1ccccc1)Nc1ccc(Cl)c(Cl)c1,inactive
8,Cc1cccc(NC(=O)NC2(C)CCS(=O)(=O)C2)c1 (stereo unspecified),inactive
9,O=C(CCc1nc2sc3c(c2c(=O)[nH]1)CCCC3)NCC(=O)Nc1ccccc1Br,8.91 µM (active)
10,CC(C)c1ccc(NS(=O)(=O)c2ccc3[nH]cc(C(=O)NC4CCCC4)c(=O)c3c2)cc1,31.6 µM (active)
11,Cc1ccc(C)c(N2CCN(CCCNC(=O)Nc3ccc(Cl)cc3)CC2)c1,inactive
12,Cc1ccc(N2CC(c3nnc(Cc4ccccc4Cl)o3)CC2=O)cc1 (stereo unspecified),inactive
13,CCOC(=O)C1Nc2ccc(C(F)(F)F)cc2C2C=CCC12 (stereo unspecified),79.4 µM (active)
14,COc1cc(O)c2c(=O)c3c(O)c(O)ccc3oc2c1OC,inactive
15,Cc1c2cnn(-c3ccccc3)c(=O)c2c(C)n1C(C)C(=O)Nc1ccc(Br)cc1F (stereo unspecified),inactive
16,COc1ccc(S(=O)(=O)Nc2cc3c(C(=O)OC(C)C)c(C)oc3c3ccccc23)cc1,inactive
17,C=CCC1=C/C(=C\c2c(N)n3nc(CC(=O)N4CCOCC4)sc3nc2=O)C=C(OC)C1=O,31.6 µM (active)
18,COc1ccc(CCNC(=O)c2cnc3sc(N4CCCCCC4)nn3c2=O)cc1OC,inactive
19,COc1ccccc1CNC(=O)c1ccc(-n2c(C)cc3c2CCCC3)cc1,inactive
20,COc1ccc(Cn2c(=O)c3oc4ccccc4c3n(CC(=O)Nc3ccc(F)cc3F)c2=O)cc1,inactive
21,CCOc1ccccc1C(=O)Nc1ccc(S(=O)(=O)N2CCCCC2c2cccnc2)cc1 (stereo unspecified),inactive
22,COc1ccc(C2=CC(c3ccccc3Cl)n3nc(-c4ccc(Cl)cc4)nc3N2)cc1 (stereo unspecified),inactive
23,COC(=O)c1cc(S(=O)(=O)N2CCN(c3cc(Cl)ccc3C)CC2)c[nH]1,inactive

row,Structure (SMILES),Potency
1,COc1c(O)cc2oc(-c3ccc(O)c(O)c3)cc(=O)c2c1O,3.55 µM (active)
2,O=C(CCc1nnc2ccc(NCc3ccco3)nn12)Nc1cc(F)ccc1F,50.1 µM (active)
3,CC(C)(C)C1C/C(=C/c2ccco2)C(=O)/C(=C/c2ccco2)C1 (stereo unspecified),28.2 µM (active)
4,CN(Cc1ccccc1)S(=O)(=O)c1ccc(F)c(C(=O)Nc2cccc(Cl)c2Cl)c1,inactive
5,COc1ccc(-c2ccnc(SCC(=O)N3CCOCC3)n2)cc1,inactive
6,O=S(=O)(Nc1ccc2[nH]ncc2c1)c1ccccc1Cl,inactive
7,COCCNC(=O)Nc1ccc2nc(-c3ccco3)c(-c3ccco3)nc2c1,2.82 µM (active)
8,Cc1ccc(NC(=O)CN2C(=O)CC(C)Sc3ccccc32)c(C)c1 (stereo unspecified),inactive
9,COc1ccc(Cl)cc1NC(=O)CSc1nc(=O)[nH]c2c1CCCC2,inactive
10,Cn1c(=O)[nH]c(=O)c2c1nc(NCCc1ccccc1)n2Cc1ccc(F)cc1,inactive
11,CCCC(=O)N1CCN(c2nc3c(OC)ccc(C)c3s2)CC1,inactive
12,COc1cc(/C=C/C(=O)OCC(=O)NC(=O)NCc2ccccc2)ccc1OCC#N,inactive
13,O=C(NCCc1ccc(Cl)cc1)c1ccc2c(c1)N(Cc1ccc(F)cc1)C(=O)CS2,inactive
14,Cc1ccc2[nH]c3c(=O)n(CC(=O)NC(C)C)ncc3c2c1,inactive
15,Cc1ccc(/C=C(\C#N)C(=O)Nc2cc(C)ccc2C)cc1,inactive
16,Cc1nnc(SCC(=O)Nc2ccc(S(=O)(=O)Nc3ccc(Cl)nn3)cc2)s1,20 µM (active)
17,Cc1ccc(S(=O)(=O)Nc2nc(N)n(-c3ccccc3)n2)cc1,inactive
18,COc1cccc2c1cc1c(=O)n(CC(=O)N3CCN(c4ccccc4)CC3)nc(C)n12,inactive
19,CCOC(=O)Cn1c(=O)n(-c2ccccc2OC)c2nc(-c3cccc(F)c3)nc(C(N)=O)c21,inactive
20,NC(=O)c1c(NC(=O)CSc2nnc(-c3ccco3)n2N)sc2c1CCCC2,12.6 µM (active)
21,Cc1ccc2nc(N3C(=O)C(O)=C(C(=O)c4ccco4)C3c3cccc(O)c3)sc2c1 (stereo unspecified),50.1 µM (active)
22,COc1cc(Cl)ccc1Nc1ncc(C(=O)N2CCN(c3ccccc3OC)CC2)c2ccccc12,inactive
23,CCOc1ccccc1C1NC(=O)NC(C)=C1C(=O)OCc1ccco1 (stereo unspecified),inactive

row,Structure (SMILES),Potency
1,COc1cc(NS(=O)(=O)c2ccc(NC(=S)NC(=O)c3ccccc3)cc2)nc(OC)n1,inactive
2,Cc1cc(C)n2nc(SCC(=O)NC(=O)NCc3ccco3)nc2n1,inactive
3,O=S(=O)(NCCS(=O)(=O)N1CCN(c2ccccc2)CC1)c1ccc(Cl)cc1,inactive
4,O=C(Nc1ccc(C(=O)OCc2cc(=O)n3nc(C4CC4)sc3n2)cc1)c1ccc(F)cc1,inactive
5,CCc1ccccc1NC(=O)Cc1ccc(NC(=O)N2CCCCc3ccccc32)cc1,inactive
6,CC(=O)Nc1cccc(NC(=O)CSc2nccn2Cc2ccc3c(c2)OCO3)c1,inactive
7,COc1ccc(-c2nc3c4ccccc4n(CC(=O)Nc4ccc(C(C)=O)cc4)c(=O)n3n2)cc1,inactive
8,O=C1/C(=C\c2cccnc2)CN(Cc2ccccc2)C/C1=C\c1cccnc1,50.1 µM (active)
9,COc1cc(NC(=O)c2cc(C3CC3)nc3c2c(C)nn3-c2ccccc2)cc(OC)c1,inactive
10,COC(=O)c1ccc(NC(=O)CSc2n[nH]c(-c3ccccc3)n2)cc1,inactive
11,CN1CCN(C(=O)Cn2c(C(F)(F)F)nc3ccccc32)CC1,inactive
12,CN(CCOc1ccccc1)C(=O)c1cc(-c2ccco2)nc2ccccc12,25.1 µM (active)
13,Clc1ccccc1CSc1nnc(-c2ccco2)c(-c2ccco2)n1,25.1 µM (active)
14,CCOc1ccc(NC(=O)C(C)N2C(=O)c3ccccc3C2=O)cc1 (stereo unspecified),inactive
15,CC(=O)c1ccc(S(=O)(=O)N2CCC(Oc3ccc(-n4cnnn4)cc3)CC2)cc1,inactive
16,Cc1c(Cl)cccc1NC(=O)N1CCN(C(=O)c2nsc3ccccc23)CC1,inactive
17,COc1ccc(OCCCC(=O)Nc2nnc(C3CCCO3)s2)cc1 (stereo unspecified),inactive
18,COc1ccc(NC(=O)CN2CCCN(Cc3ccccc3)S2(=O)=O)cc1,inactive
19,Cc1ccccc1CS(=O)(=O)CC1Nc2ccc(C(=O)NCc3ccc(Cl)cc3)cc2NC1=O (stereo unspecified),inactive
20,CC(=O)c1sc(N2C(=O)c3oc4ccccc4c(=O)c3C2c2ccc(C)cc2)nc1C (stereo unspecified),inactive
21,COc1ccc(C(=O)Nc2cccc(C(=O)OCc3cc(=O)n4c5c(sc4n3)CCCC5)c2)cc1,inactive
22,O=C(c1ccc2c(c1)N(Cc1ccc(Cl)cc1)C(=O)c1ccccc1S2(=O)=O)N1CCCCC1,inactive
23,CCCn1c2ccccc2c2cnn(CC(=O)N(C)c3ccccc3CC)c(=O)c21,inactive

row,Structure (SMILES),Potency
1,CN1CCN(C(=O)c2cnn(-c3ccccc3)c2NC(=O)c2ccc([N+](=O)[O-])cc2)CC1,inactive
2,CCN(CC)c1ccc(NC(=O)CN2CCN(CC(=O)Nc3ccc(Cl)cc3)CC2)cc1,inactive
3,O=C(NCc1ccc(F)cc1)c1ccc2nc(N3CCCCC3)sc2c1,inactive
4,Cc1ccc(/C=C/C(=O)Nc2ccc([N+](=O)[O-])c(NC(=O)/C=C/c3ccc(C)o3)c2)o1,8.91 µM (active)
5,CCOC(=O)c1c(NC(=O)/C(C#N)=C/c2ccccc2)sc2c1CCC2,inactive
6,O=C(NCc1ccco1)c1sc2cccc(F)c2c1Cl,inactive
7,CCOc1ccc(-c2nonc2NC(=O)c2oc3ccc(C)cc3c2C)cc1OCC,inactive
8,O=C1/C(=C/c2cccs2)SC(=S)N1C1CCS(=O)(=O)C1 (stereo unspecified),inactive
9,CCOC(=O)/C=C/c1ccc(C(F)(F)F)cc1S(=O)(=O)NC(C)(C)C,inactive
10,Cc1ccccc1Nc1nn2c(=O)c3ccc(C(=O)NCCc4ccc(Cl)cc4)cc3nc2s1,inactive
11,CCCCn1cc(S(=O)(=O)c2ccc(OCC)cc2)c(=O)c2cc(OC)c(OC)cc21,inactive
12,CCC1=Nc2cc(C(=O)NCCCOC(C)C)ccc2Sc2ccc(C)cc21,inactive
13,Cc1cc(/C=C2\SC(=O)N(C)C2=O)c(C)n1-c1cccc(C(=O)O)c1,22.4 µM (active)
14,CCOc1ccccc1C(=O)NCC(c1ccc(N(C)C)cc1)N1CCCC1 (stereo unspecified),inactive
15,CC(=O)Nc1cc(C(=O)NCc2ccc(F)cc2)ccc1Sc1ccc(F)cc1,inactive
16,COc1ccc(C)cc1NC(=O)CN1c2cccc3cccc(c23)S1(=O)=O,inactive
17,O=C(Nc1ccc2cn[nH]c2c1)c1ccc(S(=O)(=O)N2CCOCC2)cc1,inactive
18,CN(C)C(CNC(=O)c1ccc(OCc2cn3ccccc3n2)cc1)c1ccco1 (stereo unspecified),39.8 µM (active)
19,COc1cc(NC(=O)COC(=O)c2cnc(C)cn2)c(C)cc1[N+](=O)[O-],inactive
20,N=C1C(c2nc3ccccc3[nH]2)=C(O)CN1NC(=O)c1c[nH]c2ccccc12,inactive
21,CC(C)S(=O)(=O)c1oc(-c2ccc(F)cc2)nc1S(=O)(=O)c1ccc(F)cc1,inactive
22,Cc1cc(-c2n[nH]c(=S)n2/N=C/C(Br)=C/c2ccccc2)n[nH]1,14.1 µM (active)
